{
  "source": "paper PMC9838217",
  "about": "“Structure of SALL4 zinc finger domain reveals link between AT-rich DNA binding and Okihiro syndrome”",
  "data": [
    {"molecular_target": "T1, SALL4 ZFC4 WT (HT-SELEX) (Mus musculus, UniProt Q8BX22 870-940)", "T1 sequence": "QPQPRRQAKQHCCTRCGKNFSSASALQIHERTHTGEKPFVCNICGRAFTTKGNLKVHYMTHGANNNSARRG", "assay": "HT-SELEX; high values mean tight binding", "conditions": "protein: recombinant; vector His6-GST; dsDNA, one strand shown", "summary_of_the_method": "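Residues 870–940 of mouse SALL4, forming zinc finger cluster 4, were expressed recombinantly, purified, and 1 µg was incubated with library DNA (1.5 µg first cycle, 200 ng later) in 100 µl of 10 mM Tris–HCl pH 7.5, 50 mM NaCl, poly(dI-dC) and DTT for 10 min at room temperature. Washed Ni2+ bead-captured complexes were PCR-amplified and reselected for up to 6 cycles in triplicate, and the products were sequenced on MiSeq and scanned for 6-mers. Binding signal is the fold change in each canonical k-mer's read fraction compared with the initial random library.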", "units": {"binding signal": "fold-change vs cycle 0"}, "values": [
      {"sequence": "ACATCC", "binding signal": "0.877 ± 0.0368"},
      {"sequence": "CACGAG", "binding signal": "0.41 ± 0.0151"},
      {"sequence": "TCCGAA", "binding signal": "0.618 ± 0.0382"},
      {"sequence": "AACTAA", "binding signal": "2.02 ± 0.0351"},
      {"sequence": "GTAAGA", "binding signal": "1.45 ± 0.0375"},
      {"sequence": "TCACCA", "binding signal": "0.829 ± 0.0293"},
      {"sequence": "ATTAAC", "binding signal": "2.04 ± 0.0632"},
      {"sequence": "ACACTA", "binding signal": "1.26 ± 0.0187"},
      {"sequence": "CACTGG", "binding signal": "0.426 ± 0.00956"},
      {"sequence": "AAAGGT", "binding signal": "1.26 ± 0.075"},
      {"sequence": "AAGTTA", "binding signal": "2.21 ± 0.185"},
      {"sequence": "TTCGAA", "binding signal": "1.05 ± 0.0775"},
      {"sequence": "TCCTAA", "binding signal": "1.43 ± 0.0908"},
      {"sequence": "CCTTCG", "binding signal": "0.394 ± 0.0327"},
      {"sequence": "AGGATA", "binding signal": "1.55 ± 0.0339"},
      {"sequence": "CACCAA", "binding signal": "0.692 ± 0.0333"},
      {"sequence": "GCTGTA", "binding signal": "0.574 ± 0.0425"},
      {"sequence": "GAGACA", "binding signal": "0.735 ± 0.0463"},
      {"sequence": "GATGCA", "binding signal": "0.68 ± 0.0339"},
      {"sequence": "ATACAC", "binding signal": "1.31 ± 0.0559"},
      {"sequence": "ATGGTG", "binding signal": "0.792 ± 0.0243"},
      {"sequence": "GAGTCC", "binding signal": "0.481 ± 0.0188"},
      {"sequence": "ATGAGG", "binding signal": "0.907 ± 0.0235"},
      {"sequence": "GGAACC", "binding signal": "0.444 ± 0.034"},
      {"sequence": "AGGAAT", "binding signal": "1.52 ± 0.0788"},
      {"sequence": "CGATCC", "binding signal": "0.359 ± 0.0529"},
      {"sequence": "CTCTCA", "binding signal": "0.878 ± 0.0209"},
      {"sequence": "AACTCG", "binding signal": "0.7 ± 0.0308"},
      {"sequence": "TAACGA", "binding signal": "1.27 ± 0.0588"},
      {"sequence": "CCCTCA", "binding signal": "0.502 ± 0.0184"},
      {"sequence": "ATGAAC", "binding signal": "1.5 ± 0.0592"},
      {"sequence": "AAAAAC", "binding signal": "1.45 ± 0.0971"},
      {"sequence": "AGGTTG", "binding signal": "0.791 ± 0.0234"},
      {"sequence": "CCTTGA", "binding signal": "0.879 ± 0.0172"},
      {"sequence": "ATGCAC", "binding signal": "0.606 ± 0.0179"},
      {"sequence": "TGACCA", "binding signal": "0.72 ± 0.0319"},
      {"sequence": "CATGAG", "binding signal": "0.884 ± 0.0345"},
      {"sequence": "ATTCTG", "binding signal": "1.27 ± 0.0284"},
      {"sequence": "ACTAAC", "binding signal": "1.38 ± 0.0461"},
      {"sequence": "AGACTC", "binding signal": "0.806 ± 0.0153"}
    ]}
  ]
}
